Bioassay records deposited in PubChem BioAssay by several laboratories.
In the library only some 0.5% were active in any assay of this set; here they are far more common.
phage Ecoli inh – E. coli growth loss with phage present; growth absorbance; inhibition, % at 11.9 µM; 360,000 tested, 0.26% active; AID 651602; in the data active = inhibition above about 11%
Tat export inh – E. coli Tat transport inhibition | inhibition, % at 10 µM | E. coli MC4100 TorA-mCherry Tat export, fluorescence | 340,000 tested, 0.036% active;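 active = mean replicate inhibition at least 50% and at least half of replicates individually reaching 50%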;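 note: exported cargo escapes ClpAP degradation while cytoplasmic cargo is degraded and loses fluorescence; 0% = median of neutral control wells and 100% = median of NaSCN control wells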
E coli growth-1 – E. coli growth inhibition | OD600 absorbance (concentration not given with the values) | 330,000 tested, 0.21% active | Escherichia coli growth, OD600, 23 h; active compounds read low | AID 1053175;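 active = OD600 absorbance below the run mean of sample wells minus 3.6 SD, in any replicate, cut at about 0.56 in these data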
AddAB inh – less growth of phage-infected E. coli with AddAB | E. coli expressing H. pylori AddAB, absorbance growth | inhibition, % at 11.9 µM | 330,000 tested, 0.29% active; in the data active = inhibition above about 12%;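 note: 0% = vehicle wells of infected cells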
E coli growth-2 – counter-screen for AddAB inhibitors: E. coli growth inhibition; E. coli V3065 growth, OD600 absorbance, 18 h; 330,000 tested, 0.27% active; AID 449728; inhibition, % at 11.9 µM;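 active = inhibition above the campaign's mean inhibition across all tested compounds plus 3 SD, cut at about 9.9% in these data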;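 note: uninfected addAB+ strain grown without phage in ampicillin broth; 0% = DMSO wells and 100% = ciprofloxacin 0.95 µg/ml wells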
AddAB conf – confirmation screen: growth loss of phage-infected E. coli expressing H. pylori AddAB | shares compounds with AddAB inh | E. coli V3065 expressing H. pylori AddAB, T4 phage, OD; T4 phage with gene 2 nonsense mutations | inhibition, % at 11.9 µM | 880 tested, 64% active | AID 488942;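 active = mean inhibition above a set limit taken from the earlier primary screen, cut at about 13% in these data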;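 note: higher means less bacterial growth since AddAB block lets phage replicate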
RecBCD counter – AddAB counter-screen: growth loss of RecBCD+ E. coli infected with mutant T4 phage. AID 488955. 880 tested, 73% active. inhibition, % at 11.9 µM. shares compounds with AddAB inh. E. coli V66 + mutant T4 phage, OD growth;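 active = mean inhibition above the mean of solvent-only control wells plus 3 SD, cut at about 4% in these data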;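 note: optical density read after an 18 h incubation at 37 °C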
Bact viability – counter-screen for AddAB inhibitors: inhibitors of bacterial viability; shares compounds with AddAB inh; absorbance (AddAB counterscreen); inhibition, % at 11.9 µM; 880 tested, 35% active; in the data active = inhibition above about 25%
An asterisk follows results filed as active; i = inactive; · = no result shown.

SMILES	phage Ecoli inh	Tat export inh	E coli growth-1	AddAB inh	E coli growth-2	AddAB conf	RecBCD counter	Bact viability
C=CCSc1nc2sc(C)c(C)c2c(=O)[nH]1	2	-6	0.71	17*	8	-2	1	-2
O=C(CNC(=O)c1ccccc1)NN=Cc1ccc([N+](=O)[O-])o1	·	·	0.58	·	·	·	·	·
O=S1(=O)Nc2c(ccc3cccnc23)-c2ccccc21	·	21	0.22*	51*	51*	45*	49*	46*
O=C(O)COc1ccccc1C(Nc1cccnc1)c1cc(Cl)c2cccnc2c1O (stereo not drawn)	·	11	0.65	·	·	·	·	·
COc1ccccc1CNC(=O)c1cc(S(=O)(=O)N2CCCC2)cn1C	4	-3	0.71	100*	99*	-3	0	-2
O=C(N/N=C/c1ccc([N+](=O)[O-])o1)C1CCCC1	8	-5	·	12*	9	74*	5.0*	13
COCc1c(C(=O)NN=Cc2cccnc2)nnn1-c1nonc1N	·	·	0.65	·	·	·	·	·
COc1ccc(NC(=O)CSc2nnc3ccc(-c4ccccn4)nn23)cc1	5	-7	0.69	1	-2	·	·	·
O=[N+]([O-])c1cc(-c2ncccn2)cs1	10	-1	0.6	17*	13*	100*	8.6*	27*
COC(=O)NN=Cc1ccc([N+](=O)[O-])s1	·	·	0.62	·	·	·	·	·
Cc1ccc(-c2c(NC(=O)c3ccco3)oc3ccccc3c2=O)cc1	-1	-3	0.63	93*	39*	-1	0	-2
O=C(Nc1ccc(C2=NCCN2)cc1)c1ccc(C(=O)Nc2ccc(C3=NCCN3)cc2)c([N+](=O)[O-])c1	10	64*	·	27*	25*	86*	29*	28*
Cc1cccc(C)c1OCC(=O)NN=C/C=C/c1ccco1	·	·	0.68	·	·	·	·	·
OCCNc1nc(Nc2ccccc2)nc2ccccc12	-1	-6	0.67	-3	-2	·	·	·
CCn1cc(S(=O)(=O)c2ccc(C)cc2)c(=O)c2cc(F)c(N3CCN(C)CC3)cc21	1	5	0.69	-2	-1	·	·	·
O=C(N/N=C/C=C/c1ccccc1)NC1CCCCC1	4	6	·	37*	18*	1	0	-2
CC(C)Cc1ccc(CN2CCCC(NC(=O)c3ccoc3)C2)cc1 (stereo not drawn)	4	-4	0.61	14*	13*	10	5.4*	9
O=C(COC(=O)C1CCN(S(=O)(=O)c2ccc3c(c2)OCCO3)CC1)NC1CCS(=O)(=O)C1 (stereo not drawn)	0	-3	0.68	26*	9.8*	-6	-2	-5
COc1ccccc1C(NC(C)=O)c1cc(Cl)c2cccnc2c1O (stereo not drawn)	3	-7	0.69	-1	4	·	·	·
CC(C)C(=O)N1CCN(c2ccc(NC(=O)c3ccc([N+](=O)[O-])o3)cc2)CC1	4	-2	0.69	13*	6	29*	3	8
Cc1nnc(SCC(=O)NCc2ccc3c(c2)OCO3)s1	1	-14	0.68	19*	44*	-6	0	-4
CCN1C(=O)C2CCC3C(=NOCC(C)C(OCc4ccccc4)C(C)C)CC(O)C(O)C3C2C1=O (stereo not drawn)	·	·	0.69	·	·	·	·	·
COc1ccc(NC(=O)Cn2cc(C(C)=O)c3ccccc32)cc1	10	-1	0.68	16*	14*	9	12*	11
O=C(Oc1c(Cl)cc(Cl)c2cccnc12)c1ccco1	61*	-30	0.056*	50*	48*	63*	60*	58*
CCN1/C(=C/C=C/c2sc3ccccc3[n+]2CC)Sc2ccccc21	·	i	·	13*	9	61*	9.1*	14
SMILES	phage Ecoli inh	Tat export inh	E coli growth-1	AddAB inh	E coli growth-2	AddAB conf	RecBCD counter	Bact viability
Cc1ccc(NC(=O)Nc2ccccc2)cc1[N+](=O)[O-]	9	2	0.54	6	5	·	·	·
COc1cccc(OCCn2cc(C=NNC(=O)c3ccncc3)c3ccccc32)c1	·	·	0.68	·	·	·	·	·
Cc1ccc(S(=O)(=O)CC(=O)Nc2ncc([N+](=O)[O-])s2)cc1	-1	4	0.64	0	-2	·	·	·
O=C(CC1CCCC1)NNC(=O)c1ccccc1O	0	·	·	·	·	·	·	·
Cc1cccc(NC(=O)NNC(=O)c2ccc3ccccc3c2O)c1	11	-6	0.7	·	·	·	·	·
OC(c1ccc(F)cc1)c1ncc(-c2ccc(Oc3ccccc3)cc2)[nH]1 (stereo not drawn)	5	·	·	·	·	·	·	·
O=c1c(O)c(-c2ccccc2)oc2ccccc12	10	0	·	·	·	·	·	·
COC(=O)c1sc2ccccc2c1C(=O)OC	2	-8	0.67	·	·	·	·	·
CCOC(=O)N1CCN(c2cc(=O)n(-c3ccc(C)cc3)c(=O)[nH]2)CC1	2	3	0.79	97*	22*	-2	0	-3
OCc1ccc(O)c2ncccc12	5	-6	0.78	-1	4	·	·	·
COc1ccc(C(NC(=O)C(C)C)c2ccc3cccnc3c2O)cc1 (stereo not drawn)	25*	27	0.59	26*	26*	26*	24*	19
COc1ccc(C(=O)NC(=S)NNC(=O)c2ccccc2C)cc1	-1	-10	0.68	-3	-5	·	·	·
Cn1cnnc1SCC(=O)NN=Cc1ccc(OCC(N)=O)cc1	·	·	0.71	·	·	·	·	·
Cc1ccc(C=NNC(=O)c2ccc(Cn3cc(Br)c([N+](=O)[O-])n3)o2)o1	·	·	0.67	·	·	·	·	·
NC(=NOC(=O)Nc1ccccc1)c1ncc([N+](=O)[O-])s1	·	·	0.65	·	·	·	·	·
Cc1ccc(-c2oc3ccccc3c(=O)c2O)cc1	4	6	0.72	13*	13*	14*	14*	10
Cc1ccc(S(=O)(=O)N/N=C\c2ccc([N+](=O)[O-])o2)cc1C	9	11	·	25*	16*	100*	9.5*	41*
Cc1nn(CC(C#N)=NO)c(C)[n+]1N	·	·	0.63	·	·	·	·	·
OCCN1CCN(CC(O)COc2ccc(C34CC5CC(CC(C5)C3)C4)cc2)CC1 (stereo not drawn)	2	5	·	-1	-2	·	·	·
Cc1ccc(NC(=O)c2ccc(-n3cccn3)c([N+](=O)[O-])c2)cc1	2	-2	0.66	5	0	·	·	·
